Hits are enriched below; roughly 19% of the tested compounds scored in any of these assays.
DT40 TDP1 CPT: DT40-hTDP1 cell growth loss with CPT; chicken DT40 Tdp1-/-;hTDP1 cells + 20 nM CPT, ATP luminescence, 48 h; Potency, µM (top dose mostly 46.2 µM), without a hit: top-dose activity change, negative = growth inhibition, most hits filed as inhibitors; 420,000 tested, 12% active; AID 686979; also: nearly all actives have a fitted effect of over 55% in size
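Chicken DT40 Tdp1-/- cells stably complemented with human TDP1 were seeded at 400 cells/well in medium containing 20 nM camptothecin, exposed to pin-transferred compounds, and grown at 37 °C for at least 48 hr. Viability was read as ATP luminescence.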
HT1080NT lethal: kills 2HG-producing HT-1080-NT fibrosarcoma cells; HT-1080-NT fibrosarcoma viability, CellTiter-Glo ATP luminescence, 48 h; Potency, µM (top dose mostly 46.1 µM), without a hit: at the highest dose activity, negative = less viability, most hits filed as cytotoxic; 360,000 tested, 1.6% active; AID 686970;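 also: NT is the 2HG producing partner of a matched IDH1 knockdown line; 0% = DMSO-treated cells and -100% = media-only wells without cells; nearly all actives have a fitted effect of over 55% in size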
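Compounds were tested in concentration-response format on HT-1080-NT cells for 48 hours at 37 degrees C. Cell viability came from CellTiter-Glo luminescence; curves were classified by r2, response magnitude and activity.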
HT1080 IDH1KD tx: toxicity to HT-1080 IDH1 knockdown cells (counter line). HT-1080 IDH1 knockdown viability, ATP luminescence, 48 h. Potency, µM (top dose mostly 46.1 µM), inactives show top-dose activity, negative = toxicity, hits mostly cytotoxic. 360,000 tested, 2% active. AID 686971;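 also: 0% = DMSO wells and -100% = cell-free medium wells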
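% activity derives from luminescence (CellTiter-Glo), normalised to DMSO and no-cell wells. HT-1080-IDH1KD cells, 750/well, had 48 h compound exposure at 37 °C.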
KB-V1 MDR tox: kills drug-selected multidrug resistant KB-V1 cells; KB-V1 MDR cells viability, CellTiter-Glo, 72 h; Potency, µM (top dose mostly 46.1 µM), most hits filed as cytotoxic; 400,000 tested, 3.4% active; also: nearly all actives have a fitted effect of over 60% in size
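Following 72 h at 37 degrees C with compound, KB-V1 cell viability was read by CellTiter-Glo luminescence, medium being phenol-red-free DMEM plus 10% FBS; concentration-response parameters came from normalized, curve-fitted qHTS data.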
KB-3-1 cytotox: kills parental KB-3-1 adenocarcinoma cells; KB-3-1 viability, CellTiter-Glo ATP luminescence, 72 h; Potency, µM (highest dose often 46.1 µM), hits mostly cytotoxic; 400,000 tested, 1.4% active; also: nearly all actives have a fitted effect of over 60% in size
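KB-3-1 cells, DMEM (no phenol red) + 10% FBS; compound by pin transfer, 72 h, 37 °C. Readout: CellTiter-Glo luminescence after 10 min. Data normalized, curve-fitted.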
DT40 TDP1 no CPT: qHTS for Inhibitors of human tyrosyl-DNA phosphodiesterase 1 (TDP1): qHTS in cells in absence of CPT; DT40 Tdp1-/- hTDP1 cells, no CPT, ATP luminescence, 48 h; Potency, µM (doses to about 46.2 µM), for the others: at the highest dose activity change, negative = growth inhibition, most hits filed as inhibitors; 420,000 tested, 15% active; also: nearly all actives have a fitted effect of over 55% in size
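Camptothecin absent (DMSO only). Human TDP1-complemented DT40 knockout cells, 400 cells/well, 37 °C for minimum 48 hr; ATP measured via CellTiter-Glo, 30 min dark incubation, luminescence.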
Starred values were filed as active, the others as inactive; i = inactive; ? = inconclusive; nt = no result shown; ! = not confirmed by another sample; [ ] = remark or other dose. Calls follow the shape of the dose curve; as a rule, active = well fitted curve in the direction sought with a large enough effect; inconclusive = small, poorly fitted or top-dose-only effect, or another doubt; inactive = no such curve, though single readings can be large; an effect the other way counts as inactive or inconclusive. Unless noted, % is scaled to controls: 0 for no effect and ±100 for the full control effect; potency is read from the fitted curve at half-maximal effect.

SMILES	DT40 TDP1 CPT	HT1080NT lethal	HT1080 IDH1KD tx	KB-V1 MDR tox	KB-3-1 cytotox	DT40 TDP1 no CPT
C[C@H]1CN([C@@H](C)CO)C(=O)CCCn2cc(nn2)CO[C@@H]1CN(C)C(=O)Nc1cccc(Oc2ccccn2)c1	-18%	-2%	1%	i	i	-2%
CCN(C(=O)COc1cc(=O)n(CC)c2ccccc12)c1cc(Cl)ccc1OC	?	-11%	1%	?	i	21µM*
O=C(Nc1ccccc1)C1=C(c2ccccc2)S(=O)(=O)CCS1(=O)=O	0.058µM*	23µM*	3.3µM*	i	?	0.026µM*
CCCCC[C@@H](C)N1C[C@@H](COCc2ccccc2)Oc2cc(N3CCC[C@H]3CO)ccc2S1(=O)=O	?	?	?	i	i	?
O=C(COC(=O)c1cccs1)Nc1cccc(S(=O)(=O)N2CCCCC2)c1	?	-4%	1%	i	i	-14%
O=C(CSc1cccc2cccnc12)OCC(=O)c1ccccc1	?	29µM*	33µM*	i	i	?
CCOC(=O)C1CCCN(CCC(=O)Nc2cccc(Cl)c2C)C1 (centres undefined)	?	-13%	-2%	i	i	3%
CCC(C(=O)Nc1cccc(C#N)c1)n1c(=O)c(-c2ccccc2NC(C)=O)nc2ccccc21 (centres undefined)	23µM*	nt	nt	i	?	13µM*
Cc1cc(C=O)cc(C)c1[N+](=O)[O-]	?	nt	nt	i	i	?
CCc1cccc(NC(=O)C2CCC(CNS(=O)(=O)c3ccc(Br)s3)CC2)c1 (centres undefined)	?	nt	nt	i	i	?
Cc1ccc([C@H]2C[C@@H](n3cc(-c4ccc(F)cc4)nn3)[C@H](O)CN2C(=O)C2CCCCC2)cc1	4%	1%	-3%	9.2µM*	?	?
O=C(Nc1nc(-c2ccccn2)cs1)c1ccc(-c2ccccc2F)o1	5.8µM*	?	?	i	?	10µM*
CCNC(=O)c1c(NC(C)=O)sc2c1CCCC2	1%	14%	10%	i	i	8%
CC(=O)Nc1ccc(S(=O)(=O)Nc2nc(CN3CCOCC3)nc3sc4c(c23)CCCC4)cc1	-5%	9%	9%	i	i	?
COc1ccc(CCNC(=O)c2ccc(CS(=O)Cc3ccc(C)cc3)o2)cc1OC (centres undefined)	?	13%	0%	i	i	-19%
Cc1cc(NC(=O)C(Cl)c2ccccc2)no1 (centres undefined)	7.3µM*	?	?	?	?	?
NC(=O)c1cc2cc(Cl)ccc2oc1=Nc1cccc(C(F)(F)F)c1	?	2%	10%	i	i	?
Cc1ccc(NC(=O)CSc2nnc(-c3cc4occc4n3C)n2-c2ccccc2C)cc1F	26µM*	nt	nt	nt	nt	16µM*
CSc1cc2c(cc1C(F)(F)F)N(C(=O)Nc1cccnc1)CC2	-4%	nt	nt	nt	nt	-4%
CN(C)CCCCOc1ccc(Br)cc1Cl	?	?	?	i	i	?
COc1ccc(C2/C=C\CN(C(=O)OCC3c4ccccc4-c4ccccc43)CC(=O)N2Cc2cccc(F)c2)cc1 (centres undefined)	?	-7%	-17%	i	i	23µM*
Cc1ccccc1-c1nn2c(-c3ccccc3)nnc2s1	-29%	-15%	-20%	i	i	-28%
CC[N+](CC)(CC)CC(=O)Nc1c(C)cccc1C	18µM*!	6%	18%	i	i	14%
Cc1cc(C)nc(SCc2nnc(SCC(=O)Nc3nc(-c4ccccc4)cs3)n2C)n1	?	-6%	0%	i	i	26µM*
Cc1cccc(NC(=S)/N=C(\N)Nc2nc(C)c3ccccc3n2)c1	18µM*	-21%	-27%	?	?	?
SMILES	DT40 TDP1 CPT	HT1080NT lethal	HT1080 IDH1KD tx	KB-V1 MDR tox	KB-3-1 cytotox	DT40 TDP1 no CPT
CCn1c2ccccc2c2nnc(SCCCn3c(=O)[nH]c4ccccc43)nc21	?	-1%	17%	?	i	23µM*
Cc1cc2c3c([nH]c2cc1S(=O)(=O)N1CCC2(CC1)OCCO2)CC(C)(C)CC3=O	?	-28%	-5%	i	i	-58%
COc1ccc(Cn2ccc3nc(C)c(C(=O)N4CCN(c5ccccc5OC)CC4)cc3c2=O)cc1	?	nt	nt	i	?	23µM*
COc1ccccc1-c1nc(C(=O)NCC2CCCO2)cc2c1[nH]c1ccccc12 (centres undefined)	21µM*	-14%	-18%	i	i	15µM*
COc1cc(NC(=O)C2CCN(S(=O)(=O)c3ccc4c(c3)oc(=O)n4C)CC2)cc(OC)c1	?	nt	nt	i	i	21µM*
O=C(NCC1CCCO1)C1CC(c2ccc(Cl)c(Cl)c2)=NO1 (centres undefined)	18µM*	0%	8%	i	i	?
COc1ccc(OC)c(CNC(=O)c2ccccc2NC(=O)c2nsc3ccccc23)c1	?	nt	nt	i	i	?
CCC(=O)N1CCC1(C)C(=O)Nc1cnc2ccccc2c1 (centres undefined)	-9%	?	12%	i	i	-19%
O=C(Nc1cccc2ccccc12)N1CCOCC1	0%	7%	-5%	i	i	-7%
CCOc1ccc(/C=C2\SC(=O)N(CCNC(=O)C3COc4ccccc4O3)C2=O)cc1OC (centres undefined)	12µM*	-4%	-4%	16µM*	i	9.2µM*
O=S(=O)(c1ccccc1)N1CCC2(CCCN(c3cccc(-c4ccccc4)c3)C2)CC1	5%	nt	nt	nt	nt	-29%
C=CCN1C(=O)/C(=C\c2ccc(Cl)cc2)N=C1SCC(=O)NCCC	-3%	-2%	-4%	?	i	-18%
S=C(N/N=C/c1cccc2ccccc12)Nc1cccc(Cl)c1	-6%	-5%	8%	i	i	?
Cc1ccc(NS(=O)(=O)c2ccc(Cl)c(C(=O)Nc3ccccc3-c3nc4ccccc4[nH]3)c2)cc1C	7.3µM*	6.5µM*	8.2µM*	7.3µM*	?	8.2µM*
CC1CC(C)CN(C(=O)Cn2c(-c3nonc3N)nc3ccccc32)C1 (centres undefined)	-14%	-9%	-4%	i	i	-28%

Screening results (PubChem BioAssay)
